Assay results: PubChem BioAssay (NCI)
Compounds without any hit were thinned out: in the full panel of roughly 83,000, 20% have a hit.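 Compound tested at a single concentration for 48 hours in 96-well plates; a percent growth value below 10 was scored as active.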 Calls of active or inactive are those of the source.

Assays:
Test in all cases: NCI-60 one-dose screen, 48 h (100 = growth as untreated, 0 = no growth, -100 = all killed)
Conditions in all cases: 10 µM
RPMI-8226 leukemia = tested on: RPMI-8226 leukemia
OVCAR-8 ovarian = tested on: OVCAR-8 ovarian
OVCAR-5 ovarian = tested on: OVCAR-5 ovarian
OVCAR-4 ovarian = tested on: OVCAR-4 ovarian
SK-OV-3 ovarian = tested on: SK-OV-3 ovarian
IGROV1 ovarian = tested on: IGROV1 ovarian
HS 578T breast = tested on: HS 578T breast
NCI/ADR-RES ovarian = tested on: NCI/ADR-RES ovarian
T-47D breast = tested on: T-47D breast
MDA-MB-435 melanoma = tested on: MDA-MB-435 melanoma
SW-620 colon = tested on: SW-620 colon
MCF7 breast = tested on: MCF7 breast
HCT-116 colon = tested on: HCT-116 colon
HCC-2998 colon = tested on: HCC-2998 colon
KM12 colon = tested on: KM12 colon
MDA-MB-468 breast = tested on: MDA-MB-468 breast
OVCAR-3 ovarian = tested on: OVCAR-3 ovarian
BT-549 breast = tested on: BT-549 breast

Measured: growth

CC1=C2C(=C[C@@](C)(COCOCCCl)[C@@H]2O)C(=O)[C@](C)(O)C12CC2
active: OVCAR-8 ovarian -38.4% | OVCAR-5 ovarian -56.6% | OVCAR-4 ovarian -48.6% | SK-OV-3 ovarian -33.7% | IGROV1 ovarian -38.5% | HS 578T breast -15.8% | NCI/ADR-RES ovarian -61.7% | T-47D breast -15.8% | MDA-MB-435 melanoma -81.1% | SW-620 colon 0.591% | MCF7 breast -46.2% | HCC-2998 colon -91.7% | KM12 colon 0.906% | MDA-MB-468 breast -89.9%
inactive: RPMI-8226 leukemia 10.1% | HCT-116 colon 12.6%

O=C1Nc2cc(-c3ccc(NC(=O)c4cccs4)cc3)ccc2/C1=C/c1ccc[nH]1
active: MCF7 breast -12.7% | MDA-MB-468 breast -19.7%
inactive: RPMI-8226 leukemia 52.4% | OVCAR-8 ovarian 63.4% | OVCAR-5 ovarian 89.7% | OVCAR-4 ovarian 50.4% | SK-OV-3 ovarian 108% | IGROV1 ovarian 97.8% | OVCAR-3 ovarian 69.6% | HS 578T breast 73.3% | NCI/ADR-RES ovarian 62.1% | T-47D breast 22.2% | MDA-MB-435 melanoma 102% | SW-620 colon 60.3% | HCT-116 colon 53.3% | HCC-2998 colon 79.5% | KM12 colon 39.3%

CCCS(=O)(=O)c1oc(-c2ccc(F)cc2)nc1S(=O)(=O)c1ccc(F)cc1
inactive: SK-OV-3 ovarian 83.3% | IGROV1 ovarian 74.9% | HS 578T breast 56.8% | KM12 colon 41.8%
active: RPMI-8226 leukemia -46.6% | OVCAR-8 ovarian -69.3% | OVCAR-4 ovarian -90.7% | OVCAR-3 ovarian -96% | NCI/ADR-RES ovarian -52.2% | T-47D breast -67.9% | BT-549 breast -32.1% | MDA-MB-435 melanoma -80.3% | SW-620 colon -77.6% | MCF7 breast -65.7% | HCT-116 colon 3.42% | HCC-2998 colon -59.8% | MDA-MB-468 breast -91.4%

CC1(C)CC[C@]23CC[C@]4(C)[C@H](CC[C@@H]5[C@@]6(C)CC[C@H](N)C(C)(C)[C@@H]6CC[C@]54C)[C@H]2[C@H]1OC3=O
active: RPMI-8226 leukemia -31.4% | OVCAR-8 ovarian -50.7% | OVCAR-5 ovarian -99.9% | OVCAR-4 ovarian -90.3% | SK-OV-3 ovarian -32.1% | IGROV1 ovarian -94.2% | HS 578T breast -62.2% | NCI/ADR-RES ovarian -69.4% | T-47D breast -78.2% | BT-549 breast -97.7% | MDA-MB-435 melanoma -96.2% | SW-620 colon -73.7% | MCF7 breast -80.1% | HCT-116 colon -98.9% | HCC-2998 colon -92.2% | KM12 colon -86.6%

O=c1oc2ccc(-c3ccc(F)cc3F)cc2c(=O)n1-c1ccc(F)cc1
active: RPMI-8226 leukemia -26.9% | SK-OV-3 ovarian -11% | HS 578T breast -0.922% | NCI/ADR-RES ovarian -16.9% | T-47D breast -20.5% | BT-549 breast -25.8% | MDA-MB-435 melanoma 0.996% | MCF7 breast -4.67% | HCT-116 colon 8.96% | HCC-2998 colon 7.52% | KM12 colon -0.662% | MDA-MB-468 breast -29.8%
inactive: OVCAR-8 ovarian 14.7% | OVCAR-5 ovarian 50.8% | OVCAR-4 ovarian 10.8% | IGROV1 ovarian 23.5% | SW-620 colon 10.2%

COc1cc(Cn2c(C(F)(F)F)cc3c(Cl)ncnc32)ccn1
active: RPMI-8226 leukemia 6.17% | OVCAR-8 ovarian -16% | OVCAR-4 ovarian -58.4% | IGROV1 ovarian -90.6% | OVCAR-3 ovarian -52.4% | MDA-MB-435 melanoma -0.488% | SW-620 colon 4.9% | MCF7 breast 7.67% | HCT-116 colon -23.4% | HCC-2998 colon -95.6% | MDA-MB-468 breast -80.9%
inactive: OVCAR-5 ovarian 93.7% | SK-OV-3 ovarian 75.4% | HS 578T breast 11.2% | NCI/ADR-RES ovarian 67.7% | T-47D breast 66.5% | KM12 colon 30.8%

COc1cccc2nc(Nc3ccc(F)c(NC(=O)c4ccc(CN5CCN(C)CC5)c(C(F)(F)F)c4)c3)ccc12
active: RPMI-8226 leukemia -43.9% | HS 578T breast 6.57% | NCI/ADR-RES ovarian -3.12% | MDA-MB-435 melanoma -69.3% | SW-620 colon -63% | MCF7 breast -61.3% | HCT-116 colon 1.84% | HCC-2998 colon -94.5% | KM12 colon -22.2% | MDA-MB-468 breast -48.9%
inactive: OVCAR-8 ovarian 30.9% | OVCAR-5 ovarian 72.5% | OVCAR-4 ovarian 32.6% | SK-OV-3 ovarian 53.8% | IGROV1 ovarian 29.3% | T-47D breast 22% | BT-549 breast 82.6%

Cc1cccc2cc(-c3cc(-c4ccccc4)nc(=S)[nH]3)c(Cl)nc12
inactive: RPMI-8226 leukemia 81% | OVCAR-8 ovarian 85.4% | OVCAR-5 ovarian 108% | OVCAR-4 ovarian 99.5% | SK-OV-3 ovarian 116% | IGROV1 ovarian 93.1% | OVCAR-3 ovarian 107% | HS 578T breast 59.4% | NCI/ADR-RES ovarian 56.6% | T-47D breast 72.9% | SW-620 colon 92% | MCF7 breast 68.3% | HCT-116 colon 83.3% | HCC-2998 colon 93.1% | KM12 colon 91.4% | MDA-MB-468 breast 90.6%
active: MDA-MB-435 melanoma -6.63%

COC(=O)CC1CC1C1Cc2c(nc(N(C)S(C)(=O)=O)nc2C(C)C)-c2ccc(F)cc21 (stereo not drawn)
inactive: RPMI-8226 leukemia 46% | OVCAR-8 ovarian 80.6% | OVCAR-5 ovarian 90% | OVCAR-4 ovarian 82.3% | SK-OV-3 ovarian 106% | IGROV1 ovarian 81.4% | HS 578T breast 84.6% | NCI/ADR-RES ovarian 71.8% | T-47D breast 63.8% | BT-549 breast 64.8% | MDA-MB-435 melanoma 87.2% | SW-620 colon 66% | MCF7 breast 67.1% | HCT-116 colon 44.4% | HCC-2998 colon 101% | KM12 colon 76.2% | MDA-MB-468 breast 74.9%

O=c1oc2ccc(-c3ccc(F)cc3F)cc2c(=O)n1-c1ccc(F)c(Cl)c1
active: RPMI-8226 leukemia -31% | OVCAR-8 ovarian 3.87% | SK-OV-3 ovarian -9.67% | OVCAR-3 ovarian 3.83% | HS 578T breast -0.875% | NCI/ADR-RES ovarian -15.2% | T-47D breast -11.8% | BT-549 breast -51.9% | MDA-MB-435 melanoma -17.7% | SW-620 colon 3.17% | MCF7 breast -17.2% | HCT-116 colon 4.77% | HCC-2998 colon 2.58% | KM12 colon -22.7% | MDA-MB-468 breast -47%
inactive: OVCAR-4 ovarian 10.5% | IGROV1 ovarian 13%
